Growth data for 27 compounds are collected here from PubChem BioAssay (NCI).

Where “and” joins values, the source holds several entries; their conditions need not be identical. Identical values can stand only once. Compounds without any hit were thinned out: in the full panel of roughly 83,000, 20% have a hit.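 In brief: 96-well plates, 48 h treatment, single concentration, percent growth endpoint.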 Calls of active or inactive are those of the source. Rule for the calls: active = growth percent below 10; inactive = the rest.

The test system of this experiment is SF-268 CNS. The experiment is described as follows: NCI-60 one-dose screen, 48 h (100 = growth as untreated, 0 = no growth, -100 = all killed). The conditions noted are these: 10 µM.
Take `C=NCC#N`: the growth was 103% (inactive) and 102% (inactive).

Consider `COC(=O)C1C(O)C(C)C(O)C(C)/C=C\C=C(C)C(=O)Nc2c(C)c(OC(C)=O)c3c(c2O)C(=O)C(C)=C2OCOC(=C23)C(C)=CC(C)(O)C(O)C(C)C1O` (configuration not stated), for which the growth is 92.2% (inactive).

With `[Cl][Hg][c]1ccc(Cl)s1`, the growth is 25.2% (inactive).

On to `CC(C)c1cc([N+](=O)[O-])cc([N+](=O)[O-])c1O`, for which the growth was 102% (inactive).

In the case of `COS(=O)(=O)c1ccccc1`, the growth was 95.9% (inactive).

In the case of `[O-][n+]1ccccc1S`, the growth is 70.7% (inactive).

`COC(C(=O)C(O)C(C)O)C1Cc2cc3cc(OC4CC(OC(C)=O)C(OC5CC(O)C(OC)C(C)O5)C(C)O4)cc(O)c3c(O)c2C(=O)C1OC1CC(OC2CC(OC3CC(C)(O)C(OC(=O)C(C)C)C(C)O3)C(O)C(C)O2)C(O)C(C)O1` (configuration not stated): the growth is 2.42% (active).

Regarding `C/C1=C\[C@H](C)C[C@H](C)OC(=O)C[C@H](c2ccc(O)cc2)NC(=O)[C@@H](Cc2c(Br)[nH]c3ccccc23)N(C)C(=O)[C@H](C)NC(=O)[C@@H](C)C1`, the growth was -30.3% (active).

`Oc1c(I)cc(I)cc1I`: the growth is 104% (inactive).

Take `COc1ccc2c(ccc3oc([N+](=O)[O-])cc32)c1`: the growth was -6.08% (active).

For the compound `CC(C)(C)OOC(=O)/C=C\C(=O)OOC(C)(C)C`, the growth was 93.8% (inactive).

As for `CC12OOC(c3ccccc31)c1c2ccc2ccccc12` (configuration not stated), the growth is 43.1% (inactive).

On to `COc1cc(/C=C/[N+](=O)[O-])cc(Br)c1OC`, for which the growth was 32% (inactive).

Consider `COc1ccc(/C=C\[N+](=O)[O-])cc1OC`, for which the growth is 73.8% (inactive) and 70.3% (inactive).

Consider `Cc1cc(C(C)(C)c2ccc(O)c(C)c2)ccc1O`, for which the growth is 90.3% (inactive).

Take `O=[P+](O)c1ccccc1`: the growth is 103% (inactive).

As to `O=C(CCl)Nc1ccc(Cl)cc1`, the growth is 41.9% (inactive).

Take `Cc1ccc(C(=O)C2C(c3ccccc3)N2C2CCCCC2)cc1` (configuration not stated): the growth was 111% (inactive) and 102% (inactive).

Consider `COc1ccccc1[As]=[As]c1ccccc1OC` (configuration not stated), for which the growth was -82.9% (active).

`COc1cc2c(cc1OC)C13CCN4CC5=CCOC6CC(=O)N2C1C6C5CC43` (configuration not stated): the growth is 103% (inactive).

Take `Cn1c(O)c(N=O)c(=O)n(C)c1=O`: the growth is 92.8% (inactive) and 97.5% (inactive).

In the case of `N#CCc1ccccc1`, the growth was 93.4% (inactive).

Consider `COc1cc([C@@H]2c3cc4c(c(O)c3C[C@H]3COC(=O)[C@@H]32)OCO4)cc(OC)c1OC`, for which the growth was 21.5% (inactive).

Turning to `CC[C@@H](C)[C@@H]1NC(=O)C(NC(=O)C(CC(C)C)N(C)C(=O)C2CCCN2C(=O)C(C)O)C(C)OC(=O)C(Cc2ccc(OC)cc2)N(C)C(=O)C2CCCN2C(=O)C(CC(C)C)NC(=O)C(C)C(=O)C(C(C)C)OC(=O)C[C@H]1O` (some centres not stated), the growth was -49.4% (active).

As to `CC[C@@]1(O)C[C@H](OC2CC(N(C)C)C(O)C(C)O2)c2c(cc3c(c2O)C(=O)c2c(O)ccc(O)c2C3=O)[C@H]1C(=O)OC` (some centres not stated), the growth was -61% (active).

Take `O=C(CBr)Nc1ccccc1`: the growth was 90.1% (inactive).

Take `S=C=NCCc1ccccc1`: the growth is 58.2% (inactive).
